The values that follow come from PubChem BioAssay.

Activity calls are given as the source filed them.

A short description of assay [1]: compound effects on lung adenocarcinoma cell viability – A549, calcein-AM fluorescence, 48 h, basal, profiling panel (AID 1162). To be noted: higher = more signal.
Assay [2] can be described thus: compound effects on differentiated 3T3-L1 adipocyte viability – cell-based, 3T3-L1 adipocytes, calcein-AM fluorescence, 48 h, basal, profiling panel (AID 1163). Particulars: 3T3-L1 adipocytes viability, higher = more signal.
The nature of assay [3]: compound effects on hepatocellular carcinoma cell viability – HepG2, calcein-AM fluorescence, 48 h, basal, profiling panel (AID 1164). To be noted: higher = more signal.
Assay [4] can be described thus: compound effects on multiple myeloma cell viability – MM1S, calcein-AM fluorescence, 48 h, basal, profiling panel (AID 1165).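 Note: viability of MM1S multiple myeloma cells under basal unstimulated conditions.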 Particulars: higher = more signal.
A short description of assay [5]: calcein-AM signal in unstimulated myeloma cells – cell-based, calcein-AM fluorescence, 48 h, PK04 Diversity Set, profiling panel (AID 1166).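 Note: cells grown under basal conditions without added stimulus.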 Particulars: RPMI8226 myeloma viability, higher = more signal.
Assay [6] is described as follows: JC-1 mitochondrial signal, unstimulated HepG2 cells – cell-based, JC-1 fluorescence, 24 h, 100 nL compound, profiling panel (AID 1167). Particulars: HepG2 mitochondrial potential, higher = more signal.
A short description of assay [7]: JC-1 mitochondrial signal, unstimulated adipocytes – cell-based, JC-1 fluorescence, 3T3-L1 adipocytes, 24 h, 100 nL compound, profiling panel (AID 1168). To be noted: JC-1 mitochondrial fluorescence, higher = more signal, called active from +8 up or from −8 down.
The nature of assay [8]: JC-1 mitochondrial signal, unstimulated myeloma cells – cell-based, JC-1 fluorescence, RPMI8226, 24 h, 100 nL compound, profiling panel (AID 1169). To be noted: JC-1 mitochondrial potential fluorescence, higher = more signal.
Assay [9] can be described thus: JC-1 mitochondrial signal, unstimulated MM1S myeloma – cell-based, JC-1 fluorescence, 24 h, 100 nL compound, profiling panel (AID 1170). Particulars: MM1S mitochondrial potential, higher = more signal.
The nature of assay [10]: resazurin metabolic signal in A549 cells – cell-based, resazurin fluorescence, 24 h, PK04 Diversity Set, profiling panel (AID 1171). To be noted: A549 viability, higher = more signal, called active from +8 up or from −8 down. On the technique in general: The colour change of resazurin is a common sign of viable cells or microbes.
Note: test concentration not given here.

As to `O=C1NC(=O)C2C1C=CC(C(O)c1ccco1)N2Nc1ccccn1` (stereo not given), the z-score was -0.291 in [1]; -0.0855 in assay [2]; -0.125 in assay [3]; -0.0456 in assay [4]; -0.529 in assay [5]; -1.33 in assay [6]. The z-score in assay [7] was -0.688 (inactive); in assay [8], 0.127; in assay [9] it was -0.154; in assay [10], -0.974 (inactive).

For `[N-]=[N+]=NCc1ccccc1[C@@H]1OC(c2ccc(OCCCO)cc2)=N[C@]1(CCS(=O)(=O)c1ccccc1)C(=O)NCC(O)CO` (stereo not given in full), the z-score in [1] was 1.3; in assay [2], 0.273; in assay [3], 1.4; in assay [4], 0.481; in assay [5], 1.67; in assay [6], -0.142. The z-score in assay [7] is 0.0693 (inactive); in assay [8], -0.0493; in assay [9], -0.198; in [10] it was -0.911 (inactive).

As for `Cc1ccc(S[C@]2(C(=O)O)CC(=O)N(C3Cc4ccccc4C3)[C@@H]2c2ccc(CO)cc2)cc1`, the z-score in [1] is -0.197; in assay [2], 0.729; in assay [3], -0.574; in [4], -0.428; in assay [5], -2.56; in assay [6], 0.125. Besides, the z-score in assay [7] is -0.58 (inactive); in assay [8] it was 0.522; in [9] it was 0.353; in assay [10] it was -0.831 (inactive).

Take `NC(=O)NCC#Cc1ccc2c(c1)[C@]1(C(=O)N2)[C@H](C(=O)O)[C@H]2C(=O)O[C@H](c3ccccc3)[C@H](c3ccccc3)N2[C@@H]1c1ccc(OCCO)cc1`: the z-score was 0.0179 in [1]; 0.359 in [2]; -0.519 in assay [3]; 0.231 in assay [4]; 0.12 in assay [5]; -2.3 in assay [6]. Further, the z-score is -0.483 (inactive) in [7], 0.00293 in assay [8], 0.12 in [9] and 0.721 (inactive) in assay [10].

As to `COCCOC(=O)N1C(=O)[C@@]2(c3cc(C#CCC(C(=O)OC)C(=O)OC)ccc31)[C@H](C(=O)N1CCc3cc(OC)c(OC)cc3C1)[C@H]1C(=O)O[C@H](c3ccccc3)[C@H](c3ccccc3)N1[C@@H]2c1ccc(OCCO)cc1`, the z-score in [1] was 0.206; in assay [2], 0.105; in assay [3], 1.42; in assay [4], -0.219; in assay [5], 0.0896; in assay [6], -0.781. In addition, the z-score in assay [7] is 0.512 (inactive); in [8], -0.637; in assay [9] it was -1.28; in [10], -0.225 (inactive).

Take `COc1ccc(C(O)C2C=CC3C(=O)N(c4ccccc4)C(=O)C3N2Nc2ccc([N+](=O)[O-])cc2)cc1` (stereo not given): the z-score in [1] was -0.27; in assay [2] it was -1.06; in assay [3], 0.168; in assay [4], -0.495; in [5] it was 0.0223; in assay [6] it was -0.378. The z-score in assay [7] is -1.52 (inactive); in assay [8], 0.0302; in assay [9], -0.909; in [10] it was 0.0404 (inactive).

On to `COc1cc2c(cc1OC)CN(C(=O)[C@@H]1[C@H]3C(=O)O[C@H](c4ccccc4)[C@H](c4ccccc4)N3[C@H](c3ccc(OCCO)cc3)[C@@]13C(=O)Nc1ccccc13)CC2`, for which the z-score in [1] was 1.47; in assay [2] it was 1.04; in assay [3], 1.35; in [4], 0.48; in assay [5], 0.834; in assay [6], -0.221. Further, the z-score is 0.876 (inactive) in [7], -0.592 in assay [8], -1.17 in assay [9] and 0.319 (inactive) in [10].

Regarding `COc1ccc(NC(=O)O[C@H]2[C@H](OC(=O)Nc3ccccc3)[C@@H](OC(=O)Nc3ccccc3)[C@@H](OC)O[C@@H]2CO)cc1`, the z-score in assay [1] is -1.42; in assay [2], 0.635; in assay [3], -1.17; in assay [4], -1.18; in assay [5], -2.26; in [6], -0.107. Further, the z-score in assay [7] is -0.261 (inactive); in assay [8], -0.765; in assay [9], -1.06; in assay [10] it was -2.97 (inactive).

For the compound `O=C1O[C@H](c2ccccc2)[C@H](c2ccccc2)N2[C@H]1[C@@H](C(=O)O)[C@]1(C(=O)Nc3ccc(C#CC4=CCCCC4)cc31)[C@H]2c1ccc(O)cc1`, the z-score in assay [1] is 0.576; in assay [2], -0.029; in [3] it was 0.85; in [4], -3.14; in assay [5], -2.25; in assay [6], -3.42. Moreover, the z-score in assay [7] was 0.0262 (inactive); in [8], -1.03; in [9] it was -0.657; in [10], 0.391 (inactive).

Take `O=C1O[C@H](c2ccccc2)[C@H](c2ccccc2)N2[C@H]1[C@@H](C(=O)N1CCN(c3ncccn3)CC1)[C@]1(C(=O)Nc3ccc(C#CC4(O)CCCCCC4)cc31)[C@H]2c1ccc(OCCO)cc1`: the z-score in assay [1] is 0.282; in assay [2] it was 1.11; in assay [3] it was 0.473; in [4], -0.699; in assay [5] it was 0.148; in [6], -1.73. Besides, the z-score is -0.309 (inactive) in [7], -0.618 in assay [8], -0.87 in assay [9] and 0.746 (inactive) in [10].

With `COCCOC(=O)N1C(=O)[C@@]2(c3ccccc31)[C@H](C(=O)N1CCN(c3ncccn3)CC1)[C@H]1C(=O)O[C@H](c3ccccc3)[C@H](c3ccccc3)N1[C@@H]2c1ccc(O)cc1`, the z-score in assay [1] is -0.337; in assay [2], 0.176; in assay [3], 0.102; in assay [4], -1.41; in assay [5], -0.441; in assay [6] it was 0.745. The z-score was -0.107 (inactive) in assay [7], 0.263 in assay [8], 0.0963 in assay [9] and 1.19 (inactive) in assay [10].

Regarding `CC(CO)N1C(=O)[C@@H]2[C@H]3C(=O)OCC=C[C@H]3OC23C=CCN(CCN2CCOCC2)C(=O)[C@@H]13` (stereo not given in full), the z-score in assay [1] is -0.313; in [2], 0.344; in assay [3], -0.0457; in [4], 0.646; in [5] it was -0.0704; in assay [6], -0.382. The z-score in assay [7] is 0.126 (inactive); in assay [8] it was 0.0907; in assay [9] it was 0.12; in [10], -0.147 (inactive).

Consider `O=C1NC(=O)C2C1C=CC(C(O)c1c(F)cccc1Cl)N2Nc1ccc(Cl)cc1Cl` (stereo not given), for which the z-score was -2.11 in [1]; 0.0772 in [2]; -2.82 in assay [3]; -3.64 in assay [4]; -1.39 in [5]; -3.44 in [6]. Moreover, the z-score in assay [7] was -0.775 (inactive); in [8], -1.06; in assay [9] it was -1.46; in [10], -2.22 (inactive).

For the compound `CCOC(=O)c1ccc(NC(=O)O[C@H]2[C@H](OC(=O)Nc3ccc4c(c3)OCO4)[C@@H](OC(=O)Nc3ccc4c(c3)OCO4)[C@@H](OC)O[C@@H]2CO)cc1`, the z-score was -0.742 in [1]; 0.558 in assay [2]; -1.09 in assay [3]; -1.05 in assay [4]; -0.141 in assay [5]; 0.305 in assay [6]. The z-score in assay [7] was 0.463 (inactive); in assay [8], -0.66; in [9], -0.979; in [10], -0.214 (inactive).

In the case of `C=CC[C@]1(C(=O)NCCN2CCOCC2)N=C(c2ccc(OCCCO)cc2)O[C@H]1c1ccccc1CN=[N+]=[N-]`, the z-score in [1] is 0.779; in assay [2], 0.885; in assay [3], 0.187; in [4] it was 0.81; in assay [5], -0.221; in [6] it was 2.76. In addition, the z-score in assay [7] is 0.0141 (inactive); in assay [8], -1.08; in assay [9], -0.244; in [10], 1.2 (inactive).
